Screens deposited in PubChem by National Center for Advancing Translational Sciences (NCATS).
Only some compounds are listed: those with a hit (about 2.3% of all), similar ones and a draw of the others.
ALOX12 inh = Primary qHTS assay for inhibitors of human arachidonate 12S-lipoxygenase (ALOX12): Round 2 | Polyunsaturated fatty acid lipoxygenase ALOX12 (Homo sapiens), P18054 | hit rate 1.1% among 580,000 | Potency, µM (top dose mostly 108 µM), without a hit: at the highest dose activity change, negative = inhibition, usual class: inhibitors | AID 1671190, 2021 | purified 12hLO, xylenol orange hydroperoxide absorbance; also: % is scaled to controls: 0 for no effect and ±100 for the full control effect
Target sequence (P18054 whole entry, looked up): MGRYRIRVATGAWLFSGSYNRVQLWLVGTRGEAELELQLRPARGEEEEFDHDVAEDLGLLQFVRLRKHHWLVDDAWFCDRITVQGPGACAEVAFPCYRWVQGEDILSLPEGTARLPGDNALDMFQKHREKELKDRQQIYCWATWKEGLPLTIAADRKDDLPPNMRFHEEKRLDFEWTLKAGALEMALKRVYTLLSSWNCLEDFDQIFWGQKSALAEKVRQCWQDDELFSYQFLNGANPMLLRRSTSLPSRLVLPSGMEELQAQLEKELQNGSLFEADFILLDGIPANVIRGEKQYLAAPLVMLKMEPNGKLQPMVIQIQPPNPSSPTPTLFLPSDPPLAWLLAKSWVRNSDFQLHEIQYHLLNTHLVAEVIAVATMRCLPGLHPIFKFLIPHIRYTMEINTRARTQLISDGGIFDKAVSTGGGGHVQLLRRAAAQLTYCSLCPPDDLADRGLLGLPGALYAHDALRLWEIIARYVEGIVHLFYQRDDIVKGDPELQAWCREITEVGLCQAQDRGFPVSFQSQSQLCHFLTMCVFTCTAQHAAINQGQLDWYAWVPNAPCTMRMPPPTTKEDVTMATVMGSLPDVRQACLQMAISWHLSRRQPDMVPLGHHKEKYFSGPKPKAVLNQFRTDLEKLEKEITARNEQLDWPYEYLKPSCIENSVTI
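Hydroperoxide product was detected by ferrous iron/xylenol orange as the 573 to 405 nm absorbance ratio. Arachidonic acid at 40 uM (final) was turned over for 30 min at room temperature by 150 nM human 12hLO, pH 7.0 Hepes buffer, after 15 min compound preincubation.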
PTHR1 agonist = qHTS for PTHR1 Agonists: Primary Screen; Parathyroid hormone/parathyroid hormone-related peptide receptor (Homo sapiens), Q03431; HEK293 GP2 PTHR1 cells, GloSensor cAMP luminescence, 1 h; Potency, µM (titrated, usually from 115 µM), for the others: at the top dose activation, actives largely listed as activators; hit rate 0.075% among 410,000; also: nearly all actives have a fitted effect of over 55% in size
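HEK-293-derived GP2 cells expressing PTHR1 and a GloSensor cAMP reporter, 3,000/well, plated overnight, given luciferin plus IBMX (each 0.5 mM as added) for 1 h at 37 °C, then compound for 1 h at 37 °C. Luminescence was read after 15 min at room temperature.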
GLP1R ag = qHTS of GLP-1 Receptor Agonists; HEK293 GLP-1R CRE-luciferase, luminescence, 4-6 h; cells express a hypersensitive GLP-1R form; Potency, µM (series often up to 45.6 µM), for inactives: at the highest dose activation, hits mostly activators; hit rate 0.007% among 380,000; also: % of control where 0% means no effect
GLS inh = qHTS for Inhibitors of Glutaminase (GLS) | Glutaminase kidney isoform, mitochondrial (Homo sapiens), O94925 | GLS enzymatic activity, qHTS titration | Potency, µM (highest dose often 45.5 µM), inactives show top-dose activity change, negative = inhibition, usual class: inhibitors | hit rate 0.21% among 410,000 | AID 624170, 2012; also: % is scaled to controls: 0 for no effect and ±100 for the full control effect
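Compounds were pin-transferred onto hKGA, after which L-glutamine (1 mM solution) and a detection mix of glutamate oxidase, HRP and Amplex Red were added. Initial and 30 min RT fluorescence reads were collected.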
GRP78 ERSR act = qHTS for Inducers of the Endoplasmic Reticulum Stress Response (ERSR) in Human Glioma: qHTS. hit rate 0.02% among 420,000. U87-MG GRP78 promoter luciferase reporter, 16 h. Potency, µM, for inactives: at the highest dose activation, hits mostly activators; also: series mostly up to about 76 µM; % of control where 0% means no effect; nearly all actives have a fitted effect of over 35% in size
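Stably transfected U87-MG glioma cells carrying a GRP78-based luciferase sensor; 16 h compound incubation. Luminescence end-point read 10 min after Bright-Glo addition at room temperature.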
GLP1R inv ag = qHTS of GLP-1 Receptor Inverse Agonists (Inhibition Mode); Glucagon-like peptide 1 receptor (Homo sapiens), P43220; HEK293 GLP-1R CRE-luciferase, luminescence, 24 h; GLP-1R form is constitutively active; Potency, µM (top dose mostly 38.3 µM), without a hit: at the top dose activity change, negative = inhibition, most hits filed as inhibitors; hit rate 1.6% among 410,000; also: % is scaled to controls: 0 for no effect and ±100 for the full control effect; nearly all actives have a fitted effect of over 55% in size
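Luminescence readout: a drop in cAMP-driven luciferase signal flags inverse agonism at a constitutively active GLP-1R stably expressed in HEK293. Compound exposure lasted 24 hr at 37 deg C, 5% CO2.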
Numbers without * were called inactive; i = inactive; u = inconclusive; x = no result shown; [ ] = another dose, or the depositor's remark. Calls follow the shape of the dose curve; as a rule, active = well fitted curve in the direction sought with a large enough effect; inconclusive = small, poorly fitted or top-dose-only effect, or another doubt; inactive = no such curve, though single readings can be large; an effect the other way counts as inactive or inconclusive. Potency is read from the fitted curve at half-maximal effect.

SMILES	ALOX12 inh	PTHR1 agonist	GLP1R ag	GLS inh	GRP78 ERSR act	GLP1R inv ag
CC(C)(C)c1ccc(C(=O)NC(=S)N2CCCCCC2)cc1	409%	-26%	1%	0%	-1%	7.1µM*
CCN(CC)S(=O)(=O)c1cc(C(=O)Nc2ncn(Cc3ccccc3C)n2)c(Cl)cc1Cl	53%	x	x	x	x	x
O=C(c1nc(-c2ccc(Cl)cc2)n2c1CCCCC2)N1CCN(c2ccc(F)cc2)CC1	-18%	-16%	x	13%	-3%	10µM*
C=CCNC(=O)CCC1NC(=O)N(CCc2c[nH]c3ccc(F)cc23)C1=O (configuration not stated)	-8%	x	x	x	x	x
O=C(Cc1ccccc1)N1CCCC(c2nn(-c3ccc(Cl)cc3)c(=O)[nH]2)C1 (configuration not stated)	32µM*	x	x	x	x	x
Cn1c(=O)oc2cc(S(=O)(=O)N3CCC(C(=O)N4CCN(c5ccccc5F)CC4)CC3)ccc21	-26%	-52%	-2%	-6%	-1%	0%
CCOC(=O)C1(Cc2cccc(OC)c2)CCN(Cc2ccc(OC)c(OC)c2)CC1	-6%	-4%	5%	5%	-3%	u
COc1ccccc1C(=O)N1CCc2nc(C3CC3)nc(-c3ccc(Cl)cc3)c2C1	45µM*	x	x	x	x	x
COc1ccc(Cl)cc1CN(C)C(=O)c1ccc2c(c1)CCCN2S(C)(=O)=O	6%	x	x	x	x	x
Cc1ccc(/C=N/Nc2cc(C)nc(NCc3ccccc3)n2)cc1	u	i	14%	8%	4%	2.8µM*
O=[N+]([O-])/C=C/c1cn(Cc2ccc(F)cc2)c2ccccc12	3.5µM*	-33%	-21%	0%	-14%	-5%
COc1ccc(/C=C2\SC(c3ccc(C)cc3)=NC2=O)cc1OC	u	-9%[57.5 µM]	6%	4%	-3%	67%
COc1ccc(C(=O)Oc2cccc(/C=N/NC(N)=S)c2)cc1	40µM*	-78%	15%	-2%	-1%	u
Cc1ccc(C(OCC(O)CNC(CO)C(O)c2ccc([N+](=O)[O-])cc2)c2ccccc2)cc1 (configuration not stated)	u	-3%	21%	-3%	-3%	8.9µM*
O=C(O)c1ccc(/C=N/Nc2ccc(F)cc2F)cc1	u	-37%	-17%	u	-10%	u
Cc1c(Br)c(=O)oc2c(Br)c(O)c(O)cc12	22µM*	i	-2%	16%	-1%	4%
Cc1ccc(NC(=O)CN(C)C(=O)C2CCN(c3ccc(C(F)(F)F)cn3)CC2)cc1	6%	x	x	x	x	x
COc1ccc(-c2cc(N3CCCC(NC(=O)c4cc(OC)cc(OC)c4)C3)n[nH]2)cc1 (configuration not stated)	5%	x	x	x	x	x
Cc1cc(Br)ccc1NC(=O)CSc1nc2cc([N+](=O)[O-])ccc2o1	18µM*	x	x	x	x	x
Cc1ccc(Nc2n[nH]nc2C(=O)Nc2ccc(C)c(Cl)c2)cc1	13%	x	x	x	x	x
O=C(CCl)Nc1cccc(-c2cnc3ccccc3n2)c1	-21%	-13%	0%	-5%	-14%	8.9µM*
CC(C)CC(=O)C(C#N)C(=O)Nc1ccccc1Cl (configuration not stated)	5%	x	x	x	x	x
O=C(Nc1ccccn1)c1onc2c1CCCC2	2%	-26%	-32%	2%	-13%	2.5µM*
CCCCSCCCNC(=S)Nc1ccccc1C	u	-18%	14%	9%	-1%	u
COc1cc2nc(Nc3ccc(C)c(C)c3)nc(N)c2cc1OC	u	i	14%	3%	-16%	10µM*
SMILES	ALOX12 inh	PTHR1 agonist	GLP1R ag	GLS inh	GRP78 ERSR act	GLP1R inv ag
O=C(O)/C=C/c1ccc(-c2ccccc2)s1	25%	x	x	x	x	x
O=C(Cc1ccc(Br)cc1)N1CCN(c2ccccc2O)CC1	u	i	1%	22%	5%	11µM*
CC(=O)Nc1ccc(N(CC(O)Cn2c3ccccc3c3ccccc32)S(=O)(=O)c2ccc(C)cc2)cc1 (configuration not stated)	u	i	3%	1%	-4%	7.9µM*
CC(C)CN(Cc1ccc(F)cc1)Cc1cc(=O)n2c3c(sc2n1)CCCC3	-22%	x	x	x	x	x
Cc1ccc(C)c(N2CCN(C(=O)C3CCCN(S(=O)(=O)c4c(C)noc4C)C3)CC2)c1 (configuration not stated)	52%	-2%	3%	-1%	-1%	-8%
COCCNC(=S)N/N=C(\C)c1ccc(OC)cc1	u	-6%	15%	18%	-1%	u
CC(=O)c1cccc(NC(=S)NCc2ccco2)c1	0%	-12%	-5%	10%	0%	-17%
CC(=O)c1ccc(N2CCc3ccccc3C2)c([N+](=O)[O-])c1	172%	-16%	-2%	1%	11%	3.2µM*
Cc1ccc(-c2nc3sc(C(N)=O)c(N)c3c3c2CCCC3)cc1	u	-1%	17%	7%	-1%	0%
O=C(Nc1ccccc1C(=O)c1ccccc1)c1ccc(-c2ccccc2)cc1	-29%	x	x	x	x	x
Oc1c(Cl)cc(Oc2cc(Cl)c(O)c(CN3CCOCC3)c2)cc1CN1CCOCC1	-12%	-9%	14%	9%	-3%	11µM*
CCCN1C(=O)/C(=c2\sc3nc(=O)c(Cc4ccc(C)cc4)nn3c2=O)c2ccccc21	50µM*	u	-3%	0%	-9%	-20%
O=C(CCc1ccccc1)NC1CCCc2ccccc21 (configuration not stated)	-16%	7%	-1%	5%	-2%	-25%
CCc1cccc(NC(=O)C2CCCN(c3ncnc4c3nc3n4CCCCC3)C2)c1 (configuration not stated)	-8%	-21%	8%	5%	-6%	6.3µM*
CCOC(=O)c1nc(NCc2ccccc2OCC)c2ccccc2n1	-2%	x	x	x	x	x
